Assay results published in paper PMC4336329 (PLoS ONE, 2015).
In all, about 310,000 compounds went through this assay and about 14,000 (4.5%) showed an effect of 50% or more. The effect is printed as a negative number. The full list was thinned out, with strong results kept by preference.

These compounds were tested against human ether-à-go-go-related gene (hERG) potassium channel (human, UniProt Q12809) (assay: primary screen, population patch clamp on CHO cells stably expressing hERG; higher = less effect of the substance).
human ether-à-go-go-related gene (hERG) potassium channel, sequence (Q12809 whole entry, looked up): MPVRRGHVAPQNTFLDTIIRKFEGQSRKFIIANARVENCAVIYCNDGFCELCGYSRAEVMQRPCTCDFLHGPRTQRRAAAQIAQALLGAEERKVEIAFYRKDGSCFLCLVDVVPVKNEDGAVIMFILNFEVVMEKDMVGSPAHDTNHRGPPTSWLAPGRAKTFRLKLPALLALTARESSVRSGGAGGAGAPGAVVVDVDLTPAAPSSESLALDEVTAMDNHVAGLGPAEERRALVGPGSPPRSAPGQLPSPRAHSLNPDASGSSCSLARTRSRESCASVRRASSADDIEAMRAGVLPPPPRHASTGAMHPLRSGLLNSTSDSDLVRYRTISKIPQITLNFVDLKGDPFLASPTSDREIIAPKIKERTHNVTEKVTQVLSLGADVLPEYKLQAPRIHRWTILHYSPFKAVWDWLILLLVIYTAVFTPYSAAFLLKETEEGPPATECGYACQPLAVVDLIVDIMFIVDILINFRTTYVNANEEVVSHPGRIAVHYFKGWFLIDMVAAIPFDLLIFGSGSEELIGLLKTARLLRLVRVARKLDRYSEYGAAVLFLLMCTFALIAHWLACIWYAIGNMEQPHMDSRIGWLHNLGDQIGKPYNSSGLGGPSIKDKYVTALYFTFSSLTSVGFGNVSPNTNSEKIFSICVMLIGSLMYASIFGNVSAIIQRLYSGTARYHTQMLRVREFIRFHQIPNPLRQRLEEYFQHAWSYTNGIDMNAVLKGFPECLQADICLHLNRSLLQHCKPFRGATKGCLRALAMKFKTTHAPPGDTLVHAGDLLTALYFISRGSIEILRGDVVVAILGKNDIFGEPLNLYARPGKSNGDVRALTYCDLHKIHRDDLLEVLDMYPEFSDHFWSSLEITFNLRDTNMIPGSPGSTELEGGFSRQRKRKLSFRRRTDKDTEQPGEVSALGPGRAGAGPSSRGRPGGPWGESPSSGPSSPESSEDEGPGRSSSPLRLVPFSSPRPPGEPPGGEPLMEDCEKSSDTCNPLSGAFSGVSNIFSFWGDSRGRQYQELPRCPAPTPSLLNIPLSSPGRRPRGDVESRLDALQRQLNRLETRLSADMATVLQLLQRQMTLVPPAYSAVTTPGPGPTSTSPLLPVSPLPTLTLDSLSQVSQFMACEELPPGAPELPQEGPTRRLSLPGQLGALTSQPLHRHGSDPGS
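Note: peak tail current of the secondary pulse compared with the same well before compound.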

First: CC(C)NC(=O)C(Cc1ccccc1)N1C(=O)c2ccccc2C1=O (stereo not shown)
Second: O=C(c1ccccc1Cl)c1c(O)c2ccccc2oc1=O
The “hERG current change (%, negative = inhibition) at 10uM” value of the first is lower: -4.63% for the first, -3.19% for the second.

First: COc1ccc(/C(O)=C2/C(=O)C(=O)N(CCN(C)C)C2c2cccnc2)cc1C (stereo not shown)
Second: CCOc1ccc(CN(C)C(=O)NNC(=O)c2ccc(C)cc2)cc1OC
The “hERG current change (%, negative = inhibition) at 10uM” value of the first is lower: 1.58% for the first, 16.8% for the second.

Compared with `O=C(Nc1ccc(F)cc1)N1CCN(c2ccc(F)cc2)CC1`, `CC(=O)c1ccc(N2CCN(C(=O)Nc3ccc(F)cc3)CC2)cc1` is higher in “hERG current change (%, negative = inhibition) at 10uM” value: -67.8% for the first, -24.5% for the second.

Compared with `CC(=O)c1ccc(N2CCN(C(=O)Nc3ccc(C(C)C)cc3)CC2)cc1`, `CC(=O)c1ccc(N2CCN(C(=O)Nc3ccc(Cl)cc3)CC2)cc1` is higher in “hERG current change (%, negative = inhibition) at 10uM” value: -63.7% for the first, -8.35% for the second.

Compared with `O=C(Nc1ccc2snnc2c1)N1CCSCC1`, `O=C(Nc1ccc2snnc2c1)N1CCCCC1` is higher in “hERG current change (%, negative = inhibition) at 10uM” value: 6.76% for the first, 11.9% for the second.

First: CC(=O)N1CCN(c2ccc(NC(=O)c3ccc(C)cc3)cc2)CC1
Second: CC(=O)N1CCN(c2ccc(NC(=O)c3ccc(F)cc3)cc2)CC1
The “hERG current change (%, negative = inhibition) at 10uM” value of the first is higher: 5.89% for the first, -57.7% for the second.

First: O=C(Nc1ccccc1)N1CCN(c2ccc(F)cc2)CC1
Second: O=C(Nc1ccc2snnc2c1)N1CCN(c2ccccc2)CC1
The “hERG current change (%, negative = inhibition) at 10uM” value of the first is higher: -7.74% for the first, -57.2% for the second.

Compared with `CC(=O)N1CCN(c2ccc(NC(=O)c3ccc(C(C)(C)C)cc3)cc2)CC1`, `CC(=O)c1ccc(N2CCN(C(=O)Nc3ccc(C)cc3)CC2)cc1` is lower in “hERG current change (%, negative = inhibition) at 10uM” value: 0.16% for the first, -4.03% for the second.

Compared with `O=S(=O)(Nc1ccc(N2CCOCC2)cc1)c1ccc2ccccc2c1`, `Nc1cccc(S(=O)(=O)Nc2ccccc2)c1` is higher in “hERG current change (%, negative = inhibition) at 10uM” value: 3.3% for the first, 25.5% for the second.

First: O=C1C(=O)N(CCS(=O)(=O)c2ccccc2)c2ccc(F)cc21
Second: CN(CC(=O)Nc1cccc([N+](=O)[O-])c1)S(=O)(=O)c1ccccc1
The “hERG current change (%, negative = inhibition) at 10uM” value of the first is higher: 8.67% for the first, -51.9% for the second.

Going from `O=C(OCC(=O)N(CCc1ccccc1)Cc1ccccc1)c1cc(S(=O)(=O)N2CCOCC2)ccc1F` to `CN(Cc1ccccc1)S(=O)(=O)c1ccc(OCC(=O)Nc2cccc([N+](=O)[O-])c2)cc1`, the “hERG current change (%, negative = inhibition) at 10uM” value rises from -10.8% to -9.01%.

Going from `Cn1c(N2CCOCC2)cc(=O)n(C)c1=O` to `Cc1cccc(NC(=S)N(CCCN2CCOCC2)C(C)c2cc3ccccc3o2)c1C` (stereo not shown), the “hERG current change (%, negative = inhibition) at 10uM” value falls from -18.2% to -20.9%.

Compared with `Cc1cc(C(=O)N2CCc3ccccc3C2)n[nH]1`, `CN(C)CCNC(=O)c1nn(C)c2c1CCc1ccccc1-2` is lower in “hERG current change (%, negative = inhibition) at 10uM” value: 5.11% for the first, -12.4% for the second.

Compared with `Nc1cccc(NP(=O)(c2ccccc2)c2ccccc2)c1`, `CN(c1ccccc1C(=O)Nc1cccc(Br)c1)S(=O)(=O)c1ccccc1` is lower in “hERG current change (%, negative = inhibition) at 10uM” value: 11.7% for the first, -5.01% for the second.

First: Cc1c(NC(=O)C2Cc3ccccc3CN2C(=O)c2ccco2)c(=O)n(-c2ccccc2)n1C (stereo not shown)
Second: CN(c1ccccc1C(=O)Nc1cccc([N+](=O)[O-])c1)S(=O)(=O)c1ccccc1
The “hERG current change (%, negative = inhibition) at 10uM” value of the first is higher: -13.7% for the first, -63.2% for the second.

First: COc1ccc(C(=O)COC(=O)/C=C/c2ccc(S(=O)(=O)Nc3cccc(S(N)(=O)=O)c3)cc2)cc1
Second: COc1ccc(S(=O)(=O)NCC2CCCN(Cc3ccc(OC)cc3F)C2)cc1 (stereo not shown)
The “hERG current change (%, negative = inhibition) at 10uM” value of the first is higher: 4.88% for the first, -42% for the second.

Compared with `c1ccc2c(c1)Nc1cc3ccccc3cc1S2`, `CCc1cc2ccccc2nc1Cl` is lower in “hERG current change (%, negative = inhibition) at 10uM” value: 8.83% for the first, 6.29% for the second.

Compared with `COc1ccc(CCN(C)C(=S)Nc2cccc(C)c2)cc1OC`, `COc1ccc(CCN(C)CCC(=O)Nc2cccc(C)c2)cc1OC.Cl` is lower in “hERG current change (%, negative = inhibition) at 10uM” value: 5.19% for the first, -65.8% for the second.

Compared with `COc1ccc(CC(=O)Nc2cccc(-c3nnc(-c4cccc(C)c4)o3)c2)cc1OC`, `COc1ccc(CC(=O)Nc2cc(C)ccc2O)cc1OC` is lower in “hERG current change (%, negative = inhibition) at 10uM” value: 11.3% for the first, 4.22% for the second.

Going from `CCOc1ccc(CN(C)CC(=O)Nc2cccc3ccccc23)cc1OC.O=C(O)C(=O)O` to `CCOc1ccc(CN(C)CC(=O)Nc2cccc(C)c2)cc1OC`, the “hERG current change (%, negative = inhibition) at 10uM” value falls from -16.5% to -77%.

First: COc1ccc(CCN(C)CC(=O)Nc2c(C)cc(C)cc2C)cc1OC.Cl
Second: COc1ccc(CCN(C)CCC(=O)Nc2c(C)cc(C)cc2C)cc1OC
The “hERG current change (%, negative = inhibition) at 10uM” value of the first is higher: 4.26% for the first, -58.8% for the second.

First: COc1ccc(CCNCCC(=O)Nc2c(C)cc(C)cc2C)cc1OC.Cl
Second: COc1ccc(CCN(C)CCC(=O)Nc2cc(C)ccc2C)cc1OC
The “hERG current change (%, negative = inhibition) at 10uM” value of the first is higher: -13.8% for the first, -55.6% for the second.

Going from `CCOc1ccc(CN(C)CC(=O)Nc2ccc3c(c2)CCC3)cc1OC` to `COc1ccc(CCN(C)CC(=O)Nc2ccc(F)c(Cl)c2)cc1OC`, the “hERG current change (%, negative = inhibition) at 10uM” value rises from -39% to -35.3%.

Going from `COc1cccc(CN(C)CC(=O)NNC(=O)c2ccc(Cl)cc2)c1` to `CCOc1ccc(CN(C)CC(=O)NNC(=O)c2ccc(Cl)cc2)cc1OC`, the “hERG current change (%, negative = inhibition) at 10uM” value falls from -12.5% to -60.3%.

Going from `O=C(CN(Cc1ccc2c(c1)OCO2)C(=O)CNS(=O)(=O)c1ccccc1)NCc1ccco1` to `CC(=O)c1cccc(NC(=O)CN(C)S(=O)(=O)c2ccccc2)c1`, the “hERG current change (%, negative = inhibition) at 10uM” value rises from -22% to -11.5%.

Going from `CC[C@@H]1CC=C[C@H]2[C@H]1C(=O)N(Cc1ccccc1)[C@H]2c1ccc(OC)c(Cl)c1` to `COc1ccc(CCN(C)CCC(=O)Nc2ccc(C)cc2)cc1OC.Cl`, the “hERG current change (%, negative = inhibition) at 10uM” value falls from 10.6% to -64.3%.

Going from `O=C(Cc1ccc(F)cc1)OCC(=O)c1cc2ccccc2o1` to `C/C(=N\Nc1cccc(C(=O)O)c1)c1cc2ccccc2o1`, the “hERG current change (%, negative = inhibition) at 10uM” value rises from -2.43% to 9.54%.

First: CCNC(=S)NNC(=O)Cn1c(=O)c2c(ncn2CCOC)n(Cc2ccccc2)c1=O
Second: COc1ccc(Cl)cc1NC(=O)CSc1nnc(CNC(=O)c2cccs2)o1
The “hERG current change (%, negative = inhibition) at 10uM” value of the first is higher: 15.3% for the first, -39.8% for the second.

First: Cc1ccc(NC(=O)Nn2cnnc2)c(C)c1
Second: CCCCN(C)CCC(=O)Nc1ccc(C)cc1.Cl
The “hERG current change (%, negative = inhibition) at 10uM” value of the first is higher: 1.62% for the first, -14.8% for the second.

Compared with `COC(=O)CSc1[nH]c2ccc(Br)cc2c1[N+](=O)[O-]`, `CCC(C)(C)NC(=O)c1ccc(Sc2nncn2C)c([N+](=O)[O-])c1` is lower in “hERG current change (%, negative = inhibition) at 10uM” value: 16.7% for the first, 3.37% for the second.

Compared with `COC(=O)c1ccc(C)c(NC(=O)CCc2ccc(OC)c(OC)c2)c1`, `Cc1ccc(CC(=O)Nc2cccc([N+](=O)[O-])c2)cc1` is higher in “hERG current change (%, negative = inhibition) at 10uM” value: 6.37% for the first, 15.8% for the second.

First: O=[N+]([O-])c1cc(F)c(N2CCCCC2)cc1Br
Second: O=C(c1ccc(Br)s1)N1CCCC1
The “hERG current change (%, negative = inhibition) at 10uM” value of the first is higher: -3.83% for the first, -5.86% for the second.

Going from `O=C(C1CC1)N1CCc2cc(S(=O)(=O)NCC3COc4ccccc4O3)ccc21` (stereo not shown) to `O=C(NCCc1ccccc1)C1CCN(S(=O)(=O)c2cccnc2)CC1`, the “hERG current change (%, negative = inhibition) at 10uM” value rises from 6.27% to 12.9%.

Compared with `Cc1c(C)c2ccc(OC(C)C(=O)N3CC[C@@]4(O)CCCC[C@H]4C3)cc2oc1=O` (stereo partly shown), `COc1ccc2cc(C(c3nnnn3C3CCCC3)N3CCOCC3)c3nnnn3c2c1` (stereo not shown) is lower in “hERG current change (%, negative = inhibition) at 10uM” value: -11.2% for the first, -51.7% for the second.

First: COc1ccc(CN2C(=O)c3cccnc3C2=O)cc1S(=O)(=O)NC1CCCCC1C (stereo not shown)
Second: O=C1COc2ccc(S(=O)(=O)Nc3ccc4c(c3)OCO4)cc2N1
The “hERG current change (%, negative = inhibition) at 10uM” value of the first is lower: 10.8% for the first, 19.4% for the second.

Compared with `CCOC(=O)N1CCN(CC(O)COc2ccccc2C(C)CC)CC1.Cl` (stereo not shown), `COc1ccccc1C(=O)N/C(=C\c1cn(S(=O)(=O)N(C)C)c2ccccc12)C(=O)NCCCN1CCOCC1` is lower in “hERG current change (%, negative = inhibition) at 10uM” value: 0.934% for the first, -7.58% for the second.

Going from `COc1ccc(C(Nc2cccc([N+](=O)[O-])c2)P(=O)(OC(C)C)OC(C)C)cc1` (stereo not shown) to `CN(c1ccccc1C(=O)Nc1cccc([N+](=O)[O-])c1)S(C)(=O)=O`, the “hERG current change (%, negative = inhibition) at 10uM” value rises from -31.5% to -20%.

Going from `Cn1cnnc1Sc1ccc(C(=O)NCCC23CC4CC(CC(C4)C2)C3)cc1[N+](=O)[O-]` to `Cn1cnnc1Sc1ccc(C(=O)NCCC(c2ccccc2)c2ccccc2)cc1[N+](=O)[O-]`, the “hERG current change (%, negative = inhibition) at 10uM” value falls from 12.9% to -74.3%.

Compared with `Cc1ccc(CN(C)CC(=O)Nc2cccc([N+](=O)[O-])c2)o1`, `CN(CC(=O)Nc1cccc(F)c1)CC(=O)Nc1cccc([N+](=O)[O-])c1` is higher in “hERG current change (%, negative = inhibition) at 10uM” value: -58.4% for the first, -39.7% for the second.

Compared with `FC(F)(F)c1nnc2c(Sc3ccccc3)nc3ccc(Cl)cc3n12`, `Cc1ccc(S(=O)(=O)NCc2c(-c3ccccc3)c3cc(Cl)ccc3[nH]c2=O)cc1` is lower in “hERG current change (%, negative = inhibition) at 10uM” value: 12.2% for the first, 7.18% for the second.

Going from `CCC(C)(C(=O)NC1CCCCC1)N(CC1CCCO1)C(=O)c1ccccn1` (stereo not shown) to `CCC(C)(C(=O)NC1CCCCC1)N(CC1CCCO1)C(=O)CNC(=O)c1ccccc1` (stereo not shown), the “hERG current change (%, negative = inhibition) at 10uM” value rises from -63.3% to 6.13%.

Going from `CCC(C)(C(=O)NC1CCCCC1)N(C)C(=O)c1ccccn1` (stereo not shown) to `COc1ccc2cc(C(c3nnnn3C3CCCC3)N3CCCCCC3)c3nnnn3c2c1` (stereo not shown), the “hERG current change (%, negative = inhibition) at 10uM” value rises from 2.9% to 15.9%.

With `COc1ccc2cc(C(c3nnnn3C3CCCCC3)N3CCCCCC3)c3nnnn3c2c1` (stereo not shown) the “hERG current change (%, negative = inhibition) at 10uM” value was 4.6%.
